Measured potencies and affinities stand elsewhere. The source made the active and inactive calls.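 How the source made its calls: active means every repeat run showing a signal drop whose fitted half-maximal concentration is at most twice the top tested concentration; inconclusive means repeat runs disagree, or flat partial drop, or poor fit; inactive means the rest.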
test: general mammalian cell viability loss – activator set, cherry-pick, cytotoxicity control for miR-122 modulator project, dose response (AID 720690); conditions: HEK293T viability, CellTiter-Glo luminescence, 48 h; series mostly up to 26 µM

SMILES | outcome
CCCC(NS(=O)(=O)c1ccc(Br)cc1)C(=O)O (centres undefined) | inactive
CCCC#Cc1ccc2c(c1)O[C@H](CN(C)C(=O)COC)[C@H](C)CN([C@@H](C)CO)S2(=O)=O | inactive
CCC(=O)N1[C@@H](CO)[C@@H](c2ccccc2)[C@@H]1CN(C(C)C)S(C)(=O)=O | inactive
C[C@@H]1CN([C@@H](C)CO)S(=O)(=O)c2ccc(C#Cc3ccncc3)cc2O[C@@H]1CN(C)C(=O)Nc1ccc2c(c1)OCO2 | inactive
Cc1ccc(-c2ccc3c(c2)O[C@H](CN(C)C(=O)CC2CC2)[C@H](C)CN([C@H](C)CO)S3(=O)=O)cc1 | inactive
COc1cccc(-c2nc(NCCN3CCOCC3)c3ccccc3n2)c1O | inactive
COc1ccc(C#Cc2ccc3c(c2)O[C@@H](CN(C)C(=O)CN2CCOCC2)[C@@H](C)CN([C@H](C)CO)S3(=O)=O)cc1 | inactive
CN(C)CCNc1ncnc2c1sc1nc(N3CCOCC3)c3c(c12)CC(C)(C)SC3 | inactive
O=C(Nc1ccc(Cl)c(C(F)(F)F)c1)c1ccco1 | inactive
O=c1c2c3c(sc2nc2n1CCC2)CCCC3 | inactive
C/C(=N\Nc1cc(N2CCCCC2)nc(C)n1)c1ccc(Br)cc1 | inactive
COC(=O)C[C@@H]1CC[C@H]2[C@@H](COc3ccc(NC(=O)c4ccc(C(F)(F)F)cc4)cc3C(=O)N2C)O1 | inactive
CN1C(=O)c2cc(NC(=O)c3cc(F)cc(F)c3)ccc2OC[C@@H]2O[C@@H](CC(=O)O)CC[C@@H]21 | inactive
CN1C(=O)c2cc(NC(=O)c3cccs3)ccc2OC[C@H]2O[C@@H](CC(=O)NCCN3CCCCC3)CC[C@H]21 | inactive

From PubChem BioAssay AID720690 (Broad Institute, 2013)
